# Screening results from PubChem BioAssay.
# This is a sample that favours compounds with a hit; in the whole collection about 2.4% have one here.
# FEN1 inh: blocks human flap endonuclease 1. Recombinant FEN1 flap cleavage, fluorescence, 15 min. Potency, µM (doses to about 114 µM), inactives show at the top dose activity change, negative = inhibition, actives largely listed as inhibitors. 390,000 compounds, 0.35% hits; note: potency is the fitted concentration of half-maximal effect; % is set by controls: 0 for no effect and ±100 for the full control effect; nearly all actives have a fitted effect of over 65% in size
#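 Nuclease activity of 10 nM FEN1 was measured after 15 min of room-temperature exposure to titrated compounds, by adding 50 nM flap substrate and reading plates at 0 and 15 min.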
# POLB inh: inhibitors of human DNA polymerase beta; Pol beta primer extension/strand displacement, fluorescence kinetic; Potency, µM (series often up to 114 µM), inactives show at the highest dose activity change, negative = inhibition, most hits filed as inhibitors; 340,000 compounds, 1.3% hits; AID 485314; note: potency is the fitted concentration of half-maximal effect; % is set by controls: 0 for no effect and ±100 for the full control effect
#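 Kinetic readout of DNA synthesis with strand displacement by Pol beta. Compound and 10 nM enzyme sit 15 min at room temperature; 50 nM substrate starts the reaction, read immediately and at 10 min.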
# Pol kappa inh-1: inhibitors of human DNA polymerase kappa; Q9UBT6; purified Pol kappa, fluorescent DNA synthesis assay, 10 min; Potency, µM (doses to about 107 µM), for inactives: at the top dose activity, negative = inhibition, usual class: inhibitors; 400,000 compounds, 0.53% hits; AID 588579; note: potency is the fitted concentration of half-maximal effect; % is set by controls: 0 for no effect and ±100 for the full control effect
#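 Pol kappa 10 nM + cpd, 15 min RT; start w/ substrate 50 nM final; fluorescence kinetic read, 0 and 10 min. Neg ctrl: buffer, no enzyme.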
# WRN inhibitor: inhibitors of human WRN helicase. Q14191. WRN helicase unwinding, fluorescent forked duplex, kinetic. Potency, µM (doses to about 114 µM), without a hit: at the top dose activity change, negative = inhibition, actives largely listed as inhibitors. 360,000 compounds, 0.46% hits. AID 651768; note: potency is the fitted concentration of half-maximal effect; % is set by controls: 0 for no effect and ±100 for the full control effect; nearly all actives have a fitted effect of over 55% in size
#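 Primary qHTS, 1536-well format. 20 nM WRN + compound, 15 min RT; start with 100 nM forked fluorophore/quencher duplex, 2 mM ATP (final); kinetic read ex 525/em 598 nm.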
# Pol eta inh-1: DNA polymerase eta (human) inhibition; Potency, µM (top dose mostly 114 µM), for inactives: at the top dose activity change, negative = inhibition, actives largely listed as inhibitors; AID 588591; 390,000 compounds, 1.2% hits; Q9Y253; recombinant Pol eta, fluorescent DNA replication assay; note: potency is the fitted concentration of half-maximal effect; % is set by controls: 0 for no effect and ±100 for the full control effect
#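 Pol eta (10 nM) was preincubated with compounds for 15 min at room temperature, after which fluorescent replication substrate (50 nM final) was added to start the reaction. Fluorescence was read kinetically at 0 and 10 min.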
# Pol iota inh: DNA polymerase iota (human) inhibition | 390,000 compounds, 1% hits | Pol iota fluorescent replication assay, 10 min | Potency, µM (titrated, usually from 115 µM), inactives show top-dose activity, negative = inhibition, usual class: inhibitors | Q9UNA4; note: potency is the fitted concentration of half-maximal effect
#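 Fluorescent replication assay read twice, at 0 min and 10 min after adding 50 nM (final) substrate. Enzyme (10 nM) and compounds were first incubated 15 min at room temperature; enzyme-free buffer wells were negative controls.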
# TbPGK inh: validation of Trypanosoma brucei phosphoglycerate kinase inhibitors | shares compounds with Pol kappa inh-1 | TbPGK coupled GAPDH assay, Kinase-Glo luminescence | Potency, µM (top dose mostly 57.5 µM), without a hit: top-dose activity change, negative = inhibition, most hits filed as inhibitors | 500 compounds, 79% hits; note: potency is the fitted concentration of half-maximal effect; % is set by controls: 0 for no effect and ±100 for the full control effect; nearly all actives have a fitted effect of over 65% in size
# POLI cherry-pick: Human Pol iota inhibitor confirmatory assay. shares compounds with Pol kappa inh-1. Pol iota primer extension, TAMRA/BHQ fluorescence. Potency, µM, actives largely listed as inhibitors. 1,500 compounds, 77% hits. AID 720496; note: potency is the fitted concentration of half-maximal effect
# GALK inh confirm: confirmation of human galactokinase (GALK) inhibitors. shares compounds with Pol eta inh-1. purified GALK, Kinase-Glo ATP depletion luminescence. Potency, µM (series often up to 115 µM), without a hit: top-dose activity, negative = inhibition, actives largely listed as inhibitors. 150 compounds, 70% hits
# Target sequence (P51570 whole entry, looked up): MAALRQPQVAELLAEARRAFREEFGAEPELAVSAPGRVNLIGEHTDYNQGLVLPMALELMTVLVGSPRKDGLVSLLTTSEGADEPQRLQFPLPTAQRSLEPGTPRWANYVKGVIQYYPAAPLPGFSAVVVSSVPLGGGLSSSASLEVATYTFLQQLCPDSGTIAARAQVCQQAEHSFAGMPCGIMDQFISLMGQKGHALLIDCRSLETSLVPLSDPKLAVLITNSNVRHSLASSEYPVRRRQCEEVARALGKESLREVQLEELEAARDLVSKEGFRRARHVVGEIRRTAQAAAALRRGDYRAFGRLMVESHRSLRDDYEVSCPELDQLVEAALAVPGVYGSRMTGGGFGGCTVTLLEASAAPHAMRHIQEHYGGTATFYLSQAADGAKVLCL
# GALK redox cs: redox cycling activity in phenol red-HRP assay; shares compounds with Pol eta inh-1; Phenol red-HRP H2O2 redox cycling, absorbance 600 nm; Potency, µM (series often up to 115 µM), without a hit: top-dose activity change, negative = H2O2 signal, hits mostly inhibitors; 150 compounds, 40% hits
# HEK293 viability: HEK-293 cytotoxicity, GALK inhibitor secondary; shares compounds with Pol eta inh-1; HEK-293 viability, ATP luminescence (CellTiter-Glo), 24/48 h; Potency, µM (top dose mostly 46.1 µM), for inactives: at the top dose activity change, negative = cytotoxicity, hits mostly inhibitors; 170 compounds, 10% hits; AID 2547; note: potency is the fitted concentration of half-maximal effect; % is set by controls: 0 for no effect and ±100 for the full control effect
# Pol kappa inh-2: confirmation of human DNA polymerase kappa inhibitors | purified Pol-kappa, fluorescent strand-displacement substrate | AID 720501 | Potency, µM, actives largely listed as inhibitors | shares compounds with Pol eta inh-1 | 920 compounds, 76% hits; note: potency is the fitted concentration of half-maximal effect
# Pol eta inh-2: Pol eta (human) inhibition, cherry-pick confirmation | Pol eta primer extension, TAMRA/BHQ fluorescence, 10 min | Potency, µM, actives largely listed as inhibitors | shares compounds with Pol eta inh-1 | AID 720502 | 2,600 compounds, 64% hits; note: potency is the fitted concentration of half-maximal effect
# Active calls of the source: *; u = inconclusive; x = no result shown; [ ] = remark or other dose. Calls come from the whole dose curve; as a rule, active = well fitted curve in the direction sought with a large enough effect; inconclusive = small, poorly fitted or top-dose-only effect, or another doubt; inactive = no such curve, though single readings can be large; an effect the other way counts as inactive or inconclusive.
SMILES,FEN1 inh,POLB inh,Pol kappa inh-1,WRN inhibitor,Pol eta inh-1,Pol iota inh,POLI cherry-pick,Pol eta inh-2,others
CCOc1ccc2nc(Cl)c(C3CC(c4ccc(OC)cc4)=NN3S(C)(=O)=O)cc2c1 (centres undefined),7%,26%,u,x,u,u,u,76*,Pol kappa inh-2=75*
C=CCOc1c(/C=N\NC(N)=O)cccc1OC,14%,47%,-1%,6%,-2%,u,x,x,
Cc1ccc(-n2c(C)nc3oc4ccccc4c(=O)c3c2=O)cc1,-15%,40µM*,u,u,79µM*,u,24*,38*,
COc1ccc(Cc2nc3ccc(S(=O)(=O)N4CCOCC4)cc3[nH]2)cc1OC,-6%,5%,-12%,-8%,3%,10%,x,x,
COC(=O)c1cc(C)nc2c1C(=O)C(=O)C=C2N1CCOCC1,-23%,-8%,-10%,u,4.5µM*,1.3µM*,6*,5.4*,TbPGK inh=4.6µM*;GALK inh confirm=5.3µM*;GALK redox cs=2.7µM*;HEK293 viability=8.9µM*
COc1ccc(CC(=O)NC2CCN(CC(=O)N3CCCc4ccccc43)CC2)cc1OC,1%,-3%,0%,7%,-2%,20%,x,x,
NC1=C(c2ccc([N+](=O)[O-])cc2)C(=O)CO1,4%,0%,-4%,1%,-5%,62%,x,x,
CC(CS(=O)(=O)c1ccc2c(c1)NC(=O)CS2)C(=O)NCc1ccccc1Cl (centres undefined),-21%,100µM*,u,40µM*,18µM*,45µM*,u,34*,TbPGK inh=1.8µM*
CCc1ccc(S(=O)(=O)/N=C2\C=C(Nc3cccc(C(=O)O)c3)C(=O)c3ccccc32)cc1,-25%,u,-24%,u,22µM*,1.1µM*,75*,60*,
COc1cccc(/C=C2\SC(=O)NC2=O)c1OCc1ccc(C(=O)O)cc1,-2%,-4%,-21%,-9%,-4%,21%,x,x,
COc1ccc(C(=O)OCC(=O)Nc2ncc([N+](=O)[O-])s2)cc1OC,35µM*,x,22µM*,50µM*,3.2µM*,u,19*,u,TbPGK inh=18µM*;Pol kappa inh-2=6.7*
COc1cc(Cl)c(NC(=O)CCc2nc3cccnc3n2-c2ccccc2)c(OC)c1,-4%,21%,-1%,x,-9%,12%,x,x,
COc1ccc(/C=C2\C(=O)NC(=O)c3ccccc32)cc1OC,-9%,x,-18%,-12%,20µM*,32µM*,84*,30*,
COc1cccc(-c2cc(C(=O)NC3CC3)c3ccccc3n2)c1,-9%,27%,0%,2%,-19%,37%,x,x,
CS(=O)(=O)N(CC(=O)NCC1CCCO1)c1cccc(Cl)c1 (centres undefined),-5%,-19%,-16%,5%,3%,93%,x,x,
NS(=O)(=O)c1ccc(NC2=CC(=O)C(=O)c3ccccc32)cc1,-34%,u,-17%,u,u,u,u,u,GALK inh confirm=15µM*;GALK redox cs=11µM*;HEK293 viability=7%
NS(=O)(=O)c1ccc(-c2ccc(/C=C3\SC(=S)N(C4CCS(=O)(=O)C4)C3=O)o2)cc1 (centres undefined),-20%,7%,-7%,-9%,-5%,4%,x,x,
O=C(Nc1ccc(-c2nc3ccccc3[nH]2)cc1)c1ccc(C(F)(F)F)cc1,x,x,x,x,x,x,u,x,
Cc1cc(C(=O)NNC(=O)/C=C/c2ccco2)c(C)o1,u,x,22µM*,u,2.2µM*,3.2µM*,u,17*,TbPGK inh=16µM*
CN1C2CCC1/C(=C\c1ccc(F)cc1)C(=O)/C2=C/c1ccc(F)cc1,-5%,-1%,0%,1%,-5%,11%,x,x,
CNC(=S)N(Cc1ccc(OC)cc1)Cc1cc2cc(C)ccc2[nH]c1=O,13%,6%,-3%,0%,-16%,59%,x,x,
C/C(=C\C=C(C#N)C#N)c1cc(C#N)c(N)o1,56µM*,8.9µM*,u,89µM*,u,u,u,43*,
Cc1nn(C(C)C(=O)NC2C(=O)N3C(C(=O)O)=C(CSc4nnnn4C)CSC23)cc1Cl (centres undefined),-1%,25µM*,u,-12%[11.6 µM],20µM*,16µM*,x,u,TbPGK inh=-25%
Cc1ccc(C(=O)OCC(=O)c2ccc(CC(=O)N3CCOCC3)s2)c(C)c1,0%,x,18µM*,50µM*,16µM*,13µM*,42*,u,Pol kappa inh-2=38*
COc1cc2c(-c3ccc(O)cc3)nc3c(c(C)nn3-c3ccccc3)c2cc1OC,u,u,-11%,u,u,u,24*,67*,
O=C(NCCOC(=O)c1ccc([N+](=O)[O-])cc1)c1cccnc1,3%,35%,12%,6%,-9%,12%,x,x,
Cc1cc(/C=C2\SC(=S)NC2=O)c(C)n1C,u,40µM*,79µM*,u,28µM*,u,67*,38*,Pol kappa inh-2=17*
